Unmarked numbers belong to inactive results.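 Rule for the calls: active = AUC reduced over 20% with Padj below 0.05 in at least 2 of 3 replicates; inactive = otherwise.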
Assays:
Experiment in all cases: growth AUC relative to DMSO control (median of replicates) (fraction); higher = more growth (less inhibition), active = hit call of the paper
Conditions in all cases: 20 µM; 24 h
[1] = tested on: Coprococcus comes
In short: (§1)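 For each compound at 20 µM (1% DMSO), gut bacterial monocultures seeded at OD600 0.05 grew anaerobically in mGAM at 37 °C in round-bottom 96-well plates. Hourly OD600 readings over 24 h gave growth curves whose minimum OD was set to 0. Area under these curves was normalised to the plate median of solvent-only wells, or to row and column medians on the industrial chemical plate. Values are medians of three biological replicates grown on separate days.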

[2] = tested on: Escherichia coli ED1a
In short: as §1

[3] = tested on: Escherichia coli IAI1
In short: as §1

[4] = tested on: Eubacterium rectale
In short: as §1

[5] = tested on: Fusobacterium nucleatum subsp. animalis
In short: as §1

[6] = tested on: Lactobacillus gasseri
In short: as §1

[7] = tested on: Lactobacillus paracasei
In short: as §1

[8] = tested on: Odoribacter splanchnicus
In short: as §1

[9] = tested on: Parabacteroides distasonis
In short: as §1

[10] = tested on: Parabacteroides merdae
In short: as §1

SMILES | growth AUC [1] | growth AUC [2] | growth AUC [3] | growth AUC [4] | growth AUC [5] | growth AUC [6] | growth AUC [7] | growth AUC [8] | growth AUC [9] | growth AUC [10]
Clc1ccccc1Cl | 1.02 | 0.971 | 0.994 | 0.972 | 0.975 | 0.948 | 1.02 | 0.95 | 0.996 | 1.01
CC1(C)C(C(=O)OC(C#N)c2cccc(Oc3ccccc3)c2)C1(C)C (stereo not given) | 1.03 | 1.01 | 0.988 | 1 | 0.928 | 0.909 | 1.04 | 0.959 | 1.15 | 0.965
CCC1COC(Cn2cncn2)(c2ccc(Cl)cc2Cl)O1 (stereo not given) | 0.982 | 0.988 | 0.96 | 0.755 | 0.917 | 1.1 | 0.92 | 0.983 | 1 | 0.948
Oc1ccccc1Cl | 0.975 | 1.01 | 1.01 | 0.921 | 0.994 | 1.05 | 0.883 | 0.906 | 0.995 | 1
CNC(=O)Oc1ccccc1OC(C)C | 0.974 | 0.986 | 0.982 | 0.952 | 0.994 | 0.892 | 0.982 | 1.02 | 1.01 | 0.981
CCC(C)(CC)c1cc(NC(=O)c2c(OC)cccc2OC)on1 | 1.03 | 1.01 | 0.988 | 0.986 | 0.986 | 0.932 | 1.02 | 1.04 | 1 | 0.939
O=[N+]([O-])NC1=NCOCN1Cc1cnc(Cl)s1 | 0.971 | 0.992 | 0.997 | 1.1 | 1.15 | 0.809 | 0.988 | 1.04 | 1.01 | 0.965
COC(=O)NC(=S)Nc1ccccc1NC(=S)NC(=O)OC | 0.93 | 0.995 | 0.996 | 1.14 | 1.12 | 0.835 | 1.01 | 1.05 | 0.944 | 1.03
CCOCN(C(=O)CCl)c1c(C)cccc1CC | 1.01 | 1 | 1.04 | 0.983 | 1.04 | 1.03 | 1.05 | 1.01 | 1.03 | 0.974
CCCCN(CC)c1c([N+](=O)[O-])cc(C(F)(F)F)cc1[N+](=O)[O-] | 1.03 | 0.994 | 1 | 0.864 | 1.04 | 1 | 1.03 | 1.05 | 1.06 | 1
CCS(=O)(=O)c1nc2ccccn2c1S(=O)(=O)NC(=O)Nc1nc(OC)cc(OC)n1 | 1.04 | 0.99 | 1.01 | 0.999 | 0.977 | 0.88 | 1.01 | 1.05 | 1.02 | 1.02
CCCCCCCCSC(=O)Oc1cc(Cl)nnc1-c1ccccc1 | 0.98 | 0.976 | 0.972 | 0.868 | 0.914 | 1.02 | 1.04 | 0.905 | 0.99 | 0.967
COCC(=O)N(c1c(C)cccc1C)[C@H](C)C(=O)OC | 1.04 | 1.02 | 1.05 | 1.01 | 1.02 | 0.957 | 1 | 1.03 | 1.05 | 1.05
c1cc2ccc3cccc4ccc(c1)c2c34 | 0.914 | 0.958 | 0.982 | 1.04 | 0.945 | 0.993 | 0.934 | 1 | 0.751 (active) | 0.976
O=S(=O)(c1ccccc1)c1ccccc1 | 0.977 | 0.988 | 0.97 | 1.03 | 1 | 0.914 | 1.03 | 0.999 | 1.02 | 0.929
O=C(NC(=O)c1c(F)cccc1F)Nc1cc(Cl)c(Oc2ncc(C(F)(F)F)cc2Cl)c(Cl)c1 | 1.02 | 1.02 | 0.991 | 1.01 | 1.02 | 1.16 | 1.02 | 1.02 | 1.02 | 1.02
CCOP(=S)(OCC)SCS(=O)C(C)(C)C (stereo not given) | 1.05 | 1.04 | 1.01 | 1.01 | 1.07 | 0.959 | 0.754 | 1.04 | 1.01 | 1.01
O=C(NCCc1ncc(C(F)(F)F)cc1Cl)c1ccccc1C(F)(F)F | 1 | 1.01 | 0.988 | 0.964 | 0.875 | 0.999 | 1.01 | 0.985 | 0.96 | 0.996

Source: the supplement of paper PMC12669032
